# According to article PMC5540273 (PLoS ONE, 2017):
# What was measured:
# Settings in all cases: concentration: 1 μM,replicates: in singlicate; n = 1
# MEK5 = tested on: T1, MEK5
# T1 construct: gene MAP2K5
# MEK6 = tested on: T2, MEK6
# T2 construct: gene MAP2K6
# MELK = tested on: MELK
# MERTK = tested on: MERTK
# MET = tested on: MET
# MINK = tested on: T3, MINK
# T3 construct: gene MINK1
# MKK7 = tested on: MKK7
# MKNK1 = tested on: MKNK1
# MKNK2 = tested on: MKNK2
# MLCK = tested on: T4, MLCK
# T4 construct: gene MYLK3
# MLK1 = tested on: T5, MLK1
# T5 construct: gene MAP3K9
# MLK2 = tested on: MLK2
# MLK3 = tested on: MLK3
# MRCKA = tested on: MRCKA
# MRCKB = tested on: T6, MRCKB
# T6 construct: gene CDC42BPB
# MST1R = tested on: MST1R
# MST1 = tested on: T7, MST1
# T7 construct: gene STK4
# MST2 = tested on: T8, MST2
# T8 construct: gene STK3
# MST3 = tested on: T9, MST3
# T9 construct: gene STK24
# MST4 = tested on: MST4
# 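Also: KINOMEscan kinase panel screen.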
SMILES,%Inh (MEK5) [%],%Inh (MEK6) [%],%Inh (MELK) [%],%Inh (MERTK) [%],%Inh (MET) [%],%Inh (MINK) [%],%Inh (MKK7) [%],%Inh (MKNK1) [%],%Inh (MKNK2) [%],%Inh (MLCK) [%],%Inh (MLK1) [%],%Inh (MLK2) [%],%Inh (MLK3) [%],%Inh (MRCKA) [%],%Inh (MRCKB) [%],%Inh (MST1R) [%],%Inh (MST1) [%],%Inh (MST2) [%],%Inh (MST3) [%],%Inh (MST4) [%]
Cc1ccc(CC(=O)N2CCc3cc(-c4cn(C)c5ncnc(N)c45)ccc32)cc1 [GSK2634758],99.9,0,7,27,86,6,18,0,52,12,15,17,24,0,9,39,94.9,58,56,35
CCN1CCN(CCCC(=O)Nc2n[nH]c3nc(-c4ccc(O)cc4)c(Br)cc23)CC1 [SB-731579],42,0,0,2,0,0,0,46,46,39,0,0,0,0,0,17,2,57,0,60
CN(c1ccccc1CNc1nc(Nc2ccc3c(c2)CC(=O)N3)ncc1C(F)(F)F)S(C)(=O)=O,17,93.9,94.3,97.3,86,48,0,0,0,43,95.4,77,92.9,0,0,65,14,70,30,77
Cc1ccc2c(-c3ccnc(Nc4ccc(C(F)(F)F)cc4)n3)cnn2n1 [GW819776],33,13,0,26,5,18,0,0,0,0,7,35,3,0,16,0,13,39,0,0
COc1cc(Nc2nccc(N3CCC(NC(=O)c4cccc(C#N)c4)C3)n2)cc(OC)c1OC (centres unmarked) [GSK1379751],85,0,0,9,6,0,16,0,67,0,52,34,25,18,0,21,0,0,0,0
Cl.c1ccc(Oc2ccc(Nc3ccnc4cc(-c5ccc(CN6CCNCC6)o5)ccc34)cc2)nc1 [GW567142],99.9,16,0,0,0,27,11,0,42,4,0,0,0,0,0,39,0,31,8,0
Cc1ccc(Nc2ccnc(Nc3ccc4c(c3)CS(=O)(=O)C4)n2)cc1O.Cl [GW579362],99.8,46,0,99.5,80,64,0,43,94.5,0,94.2,100,89,9,0,81,19,60,29,25
O=C(Nc1ccc(Oc2ccc3nc(NC(=O)C4CC4)cn3n2)c(F)c1)c1cccn(-c2ccccc2)c1=O,97,0,18,96,–,0,0,20,92.5,0,19,32,10,0,0,39,0,0,0,0
C[C@@H](Oc1cc(-n2cnc3cc(-c4ccncc4)ccc32)sc1C(N)=O)c1ccccc1Cl [GSK479719],21,0,0,86,52,0,0,0,28,0,61,0,24,0,8,21,56,70,0,0
CN1CCN(CCNc2nc3cc(Oc4ccc(NC(=O)Nc5cc(C(F)(F)F)ccc5F)cc4)ccc3[nH]2)CC1.Cl.Cl [GW768504],2,12,0,85,6,0,0,24,26,0,0,40,0,0,4,0,16,0,0,0
COc1cc2ncn(-c3cc(OCC4CCCCC4)c(C(N)=O)s3)c2cc1OC [GSK204559],99.6,0,13,33,17,31,0,33,10,3,12,33,34,0,0,35,11,0,0,0
COc1cccc(C2=C(Nc3cccc(Cl)c3)C(=O)NC2=O)c1 [SB-341556],38,0,0,0,0,0,10,0,27,0,0,16,0,0,0,0,100,22,0,0
CS(=O)c1ccc(-c2coc3ccc(-c4n[nH]c(=O)o4)cc23)cc1 (centres unmarked),17,0,0,0,22,7,1,9,11,32,9,6,0,4,0,0,0,0,24,5
OCCn1cc(-c2cnc3nnn(Cc4ccc5ncccc5c4)c3n2)cn1,0,0,32,0,79,0,0,0,0,13,0,0,0,0,0,0,0,0,0,0
COC(=O)Nc1nc2cc(Oc3ccc(NC(=O)Nc4cc(C(F)(F)F)ccc4Cl)cc3)ccc2[nH]1.Cl [GW697465],78,0,0,96.3,84,0,0,51,92.8,0,1,0,8,5,0,41,0,0,0,0
CCNCC(Cc1ccccc1)NC(=O)c1cc(Br)c(-c2ccnc3[nH]ccc23)s1.Cl.Cl (centres unmarked) [GSK1383280],55,21,97.5,34,6,64,35,0,94.3,17,0,6,0,64,98.2,30,0,0,1,26
CC(C)S(=O)(=O)N1CCN(Cc2ccc3c(c2)nc(NC(=O)c2ccsc2)n3C[C@H](O)c2ccccc2)CC1 [GW635815],91.9,0,28,83,20,60,0,7,0,0,90.6,43,79,0,16,36,5,0,1,0
C[C@@H]1CNc2c(sc3ccc4nc(-c5ccncc5)ccc4c23)C(=O)N1,33,0,0,100,50,28,0,0,21,54,2,0,4,0,9,18,2,6,10,0
